# Out of some 100,000 compounds screened, about 770 (0.77%) were called active. The entries come from a sample that favours actives as a whole. Values without a mark were called inactive. No stated cut-off is given here; in the data, active means inhibition above about 50%; inactive means the rest.
# Target: Gag-Pol polyprotein (Human immunodeficiency virus type 1 group M subtype B (isolate HXB2)) (UniProt P04585)
# Experiment: RNase H inhibition, HIV 1 Gag Pol polyprotein, FRET biochemical assay, screening (AID 372)
# Conditions: HIV-1 RT RNase H, FRET RNA/DNA substrate fluorescence; at 10 µM; stronger effect = higher value
row,Structure (SMILES),inhibition
1,Cc1ccc(N(Cc2ccc(C(=O)N/N=C/c3cc(Br)c(C)o3)cc2)S(C)(=O)=O)cc1C,19%
2,O=P(CCCO)(c1ccc(Cl)cc1)c1ccc(Cl)cc1,1%
3,O=S(=O)(Nc1cccc(F)c1)c1ccc2ccccc2c1,27%
4,Cc1cccc(-c2nc3cc(NC(=O)Cc4ccc(Cl)cc4)ccc3o2)c1,53% (active)
5,COC(=O)c1cc(NC(=S)NC(=O)c2ccccc2)cc(C(=O)OC)c1,21%
6,COc1cccc(/C=C2/SC(=O)N(CNc3ccc(I)cc3)C2=O)c1,51% (active)
7,CCCCSc1nc(C)c(C(C)=O)cc1C#N,8%
8,Cc1cccc(NC(=O)/C(=C/c2ccc(Br)cc2)NC(=O)c2ccccc2)c1,51% (active)
9,O=C(/C=C\Nc1ccccn1)c1ccc(Cl)cc1,9%
10,CC1=NN(c2ccccc2)C(=O)/C1=C\c1ccc(-c2cc([N+](=O)[O-])ccc2O)o1,30%
11,Cc1nonc1-c1cn2cc(Cl)ccc2n1,8%
12,CCOc1ccc(NC(=O)c2c(NC(=O)C(C)(C)C)sc3c2CCCC3)cc1,13%
13,O=C1NC(=O)C(=Cc2ccccc2OCc2ccccc2F)C(=O)N1,4%
14,CCOc1ccc(N2C(=O)NC(=O)/C(=C\c3ccc(Br)o3)C2=O)cc1,1%
15,CCOc1ccccc1OCCCCOc1cc(C)ccc1Cl,5%
16,Nc1ccc(-c2nc3ccccc3[nH]2)c(N)c1,4%
17,Fc1ccc(-c2nnc(-c3ccc(Br)o3)o2)cc1,6%
18,CCCCC(O)(CCCC)c1ccccc1O,3%
19,Cc1ccc(S(=O)(=O)N(c2ccc(Br)cc2F)S(=O)(=O)c2ccc(C)cc2)cc1,16%
20,COc1ccc(/C=C/c2ccc3ccccc3n2)cc1,17%
21,COc1cc(C)cc2oc(=O)c(Cc3ccccc3)c(C)c12,22%
22,COc1cccc(OCCOc2ccccc2/C=C2/SC(=S)NC2=O)c1,22%

row,Structure (SMILES),inhibition
1,Cc1ccc(NC(=O)Cc2ccc(Br)cc2)cc1,14%
2,Cc1ccc2oc(-c3ccc(Cl)c(NC(=S)NC(=O)c4ccc(Cl)cc4)c3)nc2c1,48%
3,CC(=O)Nc1ccc(S(=O)(=O)Oc2cccc(/C=C3\SC(=S)NC3=O)c2)cc1,8%
4,CCOC(=O)Cc1csc(N/N=C\c2c(Cl)ccc(Cl)c2Cl)n1,20%
5,COc1ccc(NC(=O)/C(C#N)=C/c2cn(CC(=O)Nc3ccccc3)c3ccccc23)cc1,59% (active)
6,CCc1c(C)sc(NC(=O)C2CCCO2)c1C(N)=O (stereo unspecified),0%
7,COc1cccc(N2C(=O)NC(=O)/C(=C/c3ccc(OC)c4ccccc34)C2=O)c1,31%
8,Nc1nnc(SCC(=O)Nc2ccccc2Oc2ccccc2)s1,4%
9,O=[N+]([O-])c1ccc(Cl)c(S(=O)(=O)Nc2ccccn2)c1,0%
10,CC1=NN(c2ccc(S(N)(=O)=O)cc2)C(=O)/C1=C\c1ccc(-c2cc([N+](=O)[O-])ccc2C)o1,42%
11,CC1=C(C)CC(C(=O)Nc2ccc(Br)cc2)C(C(=O)O)C1 (stereo unspecified),8%
12,O=C(Nc1cccc(Cl)c1Cl)c1ccc(-c2cccc(Cl)c2)o1,37%
13,O=C1NC(=O)N(Cc2ccco2)C(=O)/C1=C\c1ccc(-c2ccc(Cl)cc2Cl)o1,58% (active)
14,CCC(Sc1nc2ccccc2s1)C(=O)Nc1ccc([N+](=O)[O-])cc1 (stereo unspecified),10%
15,O=C(N/N=C\c1ccc([N+](=O)[O-])cc1)c1cccc2cc[nH]c12,8%
16,Cc1ccc(-c2nc3ccccc3c(=O)[nH]2)cc1,7%
17,Oc1ccc(Br)cc1/C=N/c1c(-c2ccco2)nc2ccccn12,15%
18,Cc1cccc(C2(c3cccc(C)c3)CC2C(=O)Nc2cc([N+](=O)[O-])ccc2O)c1 (stereo unspecified),30%
19,O=C(Nc1ncccc1Cl)C1CCCO1 (stereo unspecified),18%
20,Cc1cccc(NC(=O)c2cc(Cl)ccc2Cl)n1,54% (active)
21,CCOc1cc(CN2CCN(c3ccccn3)CC2)ccc1O,15%
22,CCOc1ccc(N2C(=O)NC(=O)/C(=C\c3ccc(I)o3)C2=O)cc1,5%

row,Structure (SMILES),inhibition
1,CC1(C)CC(=O)C(C=NC2CCCCCCC2)=C(O)C1,3%
2,N#C/C(=C\c1cc(Br)ccc1OCc1cccc2ccccc12)C(N)=O,30%
3,CC(O)c1cccc(NC(=O)c2nn3c(c2Cl)NC(c2cccs2)CC3C(F)(F)F)c1 (stereo unspecified),6%
4,O=C1NC(=O)c2ccc3c4c(ccc1c24)CC3,2%
5,CCCC(=O)Nc1c(C)ccc2nsnc12,0%
6,COc1ccc(OS(=O)(=O)c2cc(Cl)c(Cl)cc2Cl)cc1,31%
7,O=C(Nc1ccc2oc(-c3cccc4ccccc34)nc2c1)c1cc([N+](=O)[O-])ccc1Cl,21%
8,COc1ccc(CCN=C(Nc2ccccc2)SC2CC(=O)N(c3ccccc3)C2=O)cc1 (stereo unspecified),6%
9,Cc1ccc(C(=O)Nc2ccc3nn(-c4ccc(Cl)cc4)nc3c2)cc1[N+](=O)[O-],51% (active)
10,COc1cc(OC)c(OC)cc1CN1CCN(C/C=C/c2ccccc2)CC1,14%
11,O=C(O)c1ccc(/C=N/Nc2ccc([N+](=O)[O-])cc2)cc1,10%
12,CCc1ncc(C(O)c2ccccc2OC)n1C (stereo unspecified),5%
13,CNC(=O)C(=O)NCCN1CCN(S(=O)(=O)c2ccc([N+](=O)[O-])cc2)CC1,0%
14,CCC(=O)Nc1ccc(NC(=O)COc2ccc(Cl)cc2Cl)cc1,27%
15,CCc1cc(CC)c(/C=N/O)c(CC)c1/C=N/O,0%
16,O=C(COc1ccc(Br)cc1)Nc1cccc(-c2nc3cc(Cl)ccc3o2)c1,12%
17,Cc1ccccc1NC(=O)c1c(NC(=O)c2ccco2)sc2c1CCC(C)C2 (stereo unspecified),51% (active)
18,O=C1NC(=S)N(c2cccc(Cl)c2Cl)C(=O)/C1=C/c1ccc(Cl)cc1,10%
19,CS(=O)(=O)N(CC(O)Cn1c2ccccc2c2ccccc21)c1ccc(Br)cc1 (stereo unspecified),1%
20,CCOC(=O)C1=C(O)/C(=C/c2ccc(O)c(OCC)c2)SC1=Nc1ccccc1,20%
21,Cc1ccc(C(=O)NCc2ccco2)cc1,0%
22,C=CCN1C(=O)/C(=C2\SC(=S)N(Cc3ccccc3)C2=O)c2ccccc21,33%
